The values below come from PubChem BioAssay (NCATS).

Values without a mark were called inactive. Results filed as inconclusive are left out. The source made the active and inactive calls. Calls come from the whole dose curve; as a rule, active = well fitted curve in the direction sought with a large enough effect; inconclusive = small, poorly fitted or top-dose-only effect, or another doubt; inactive = no such curve, though single readings can be large; an effect the other way counts as inactive or inconclusive.

Experiment [1] addresses Glutathione peroxidase 1 (Homo sapiens) (UniProt P07203). In words: Primary qHTS Assay for Inhibitors of Recombinant Selenoprotein Glutathione Peroxidase 1 (GPX1) (AID 1845191). For activity, negative = inhibition: % is set by controls: 0 for no effect and ±100 for the full control effect. Note: nearly all actives have a fitted effect of over 65% in size. The method, boiled down: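 10 nM GPX1 + cpd, 30 min RT; start w/ 1 mM GSH, 0.5 mM cumene hydroperoxide, 0.5 mM NADPH, 100 nM GR, 0.01% BSA; buffer 50 mM Tris-HCl pH 7.5, 2 mM EDTA, 150 mM NaCl; Fl 340/450, 0 & 15 min.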

Experiment [2] addresses Phospholipid hydroperoxide glutathione peroxidase GPX4 (Homo sapiens) (UniProt P36969). The experiment can be described thus: Primary qHTS Assay for Inhibitors of Recombinant Selenoprotein Glutathione Peroxidase 4 (GPX4) (AID 1845192). Note: series mostly up to about 50 µM; % is set by controls: 0 for no effect and ±100 for the full control effect; nearly all actives have a fitted effect of over 65% in size. The procedure, abridged:
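NADPH consumption, followed by fluorescence at 340/450 nm between 0 and 15 min, reports GPX4 activity via coupled glutathione reductase (100 nM). Enzyme 200 nM was pre-exposed to compound 30 min; 0.5 mM cumene hydroperoxide and 1 mM GSH served as substrates.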
(In general: In qHTS, concentration-response curves come from the screen itself.)

In experiment [3] the target is Luciferin 4-monooxygenase (Photinus pyralis) (UniProt P08659). In words: Primary firefly luciferase (FLuc) qHTS assay for identification of artifact compounds. (AID 1845220). Note: nearly all actives have a fitted effect of over 60% in size. The method, boiled down:
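Compounds sat 15 min at room temperature with 10 uM luciferin and 10 uM ATP (pH 7.6 Tris acetate). Firefly luciferase (10 nM final) was then added, and luminescence was read 5 min later. Data normalized to no-enzyme and DMSO controls were Hill-fitted.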

The nature of experiment [4]: Primary fluorescence-based thiol-reactive (MSTI) qHTS assay for identification of artifact compounds. (AID 1845221).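 For activity change, negative = thiol reactive: series mostly up to about 54 µM; thiol-reactive compounds lower the probe fluorescence signal.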 Note: nearly all actives have a fitted effect of over 65% in size. Note: potency is the fitted concentration of half-maximal effect. The procedure, abridged:
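MSTI probe at 4 uM final in 2% DMSO/PBS pH 7.4; compounds, 1 h at room temperature in dark. Fluorescence Ex/Em 525/598 nm, normalised to Acetyl-MSTI and MSTI, fitted to 4-parameter Hill.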

The subject of experiment [5] is Nanoluciferase (engineered Oplophorus gracilirostris luciferase). In words: Primary Nanoluciferase (NLuc) qHTS assay for identification of artifact compounds. (AID 1845222).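 Note: series mostly up to about 54 µM; 0% = DMSO and -100% = no enzyme.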 The method, boiled down: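 Luminescence from secreted NLuc (filtered, 1:55-diluted S16 cell medium) read 5 min after Nano-Glo substrate; compounds preincubated 15 min, RT. Hill fits of inhibition normalized to DMSO and no-enzyme.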

The nature of experiment [6]: Primary redox qHTS assay for identification of artifact compounds. (AID 1845223).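 Note: 0% = DMSO and 100% = reference compound.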 The procedure, abridged:
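Amplex Red (25 uM) and HRP (250 mU/mL) in HBSS, with compounds for 15 min, then 250 uM DTT for 30 min, room temperature, dark. Fluorescence 525/598 nm read; normalized to DMSO and 10 uM DA3003; Hill fit.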

Chain of Glutathione peroxidase 1 (Homo sapiens) (P07203 whole entry, looked up): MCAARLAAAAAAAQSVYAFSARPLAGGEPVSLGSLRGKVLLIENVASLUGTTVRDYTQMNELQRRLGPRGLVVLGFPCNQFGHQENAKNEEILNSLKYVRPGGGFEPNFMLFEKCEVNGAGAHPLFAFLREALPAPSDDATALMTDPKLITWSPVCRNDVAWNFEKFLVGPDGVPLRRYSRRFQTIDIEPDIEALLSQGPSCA
Chain of Phospholipid hydroperoxide glutathione peroxidase GPX4 (Homo sapiens) (P36969 whole entry, looked up): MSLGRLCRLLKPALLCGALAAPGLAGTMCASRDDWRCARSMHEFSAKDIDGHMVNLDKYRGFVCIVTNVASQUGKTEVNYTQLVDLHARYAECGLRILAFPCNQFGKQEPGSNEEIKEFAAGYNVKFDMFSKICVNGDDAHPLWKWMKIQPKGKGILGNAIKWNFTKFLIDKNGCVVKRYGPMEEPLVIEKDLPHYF

For `COc1cc(Nc2nc3c(s2)CCCC3c2ccccc2)ccc1-n1cnc(C)c1` (stereo not drawn), the Potency entry in experiment [1] and in experiment [2] was “inactive” each time. The outcome in experiment [3] was “inactive [at 11.6 µM]”. In experiment [4], the activity change, negative = thiol reactive is -6.96% [at 11.5 µM]. Moreover, in experiment [5], the activity, negative = inhibition is 4.88% [at 11.6 µM]. Further, the redox activity (% of DA3003) in experiment [6] is -0.384% [at 11.5 µM].
Turning to `CC[C@@H](Nc1c(Nc2cccc(C(=O)N(C)C)c2O)c(=O)c1=O)c1ccc(C)o1`, the Potency result in experiment [1], in experiment [2], in experiment [3], in experiment [5] and in experiment [6] was “inactive” throughout. Moreover, the Potency in experiment [4] was 2.38 µM (active).
In the case of `CC1(C(=O)O)CCCC2(C)C3CCC4CC3(CCC12)CC4C(=O)O` (stereo not drawn), the Potency result in experiment [1], in experiment [2], in experiment [3], in experiment [4], in experiment [5] and in experiment [6] was “inactive” in each case.
